PubChem BioAssay AID1259421 (Broad Institute, 2018)
Several values for one entry are separate records, joined by “and”; a condition that tells them apart may be missing. Equal values may be shown once. In all, about 6,400 compounds went through this assay and about 610 (9.5%) were called active. The sample as a whole holds a higher share of actives than the screen did. Values without a mark were called inactive. Rule as the data show it: active = activity change below about -70%; inconclusive = no clear call, values can overlap the other calls; inactive = above that.

experiment: T. gondii ME49Luc in HeLa cells, luciferase assay, 72 h, no IFN-y (AID 1259421); conditions: stronger effect = lower value, concentration not given here

SMILES	activity change, negative = inhibition
CN1C(=O)CC(=O)N(c2ccccc2)c2cc(Cl)ccc21	7.34%
Clc1cccc(SC2CCNCC2)n1	18.6%
O=C(O)c1ccc2[nH]cc(CCCCN3CC=C(c4ccccc4)CC3)c2c1	8.65% and 4.54%
CC(=O)O[C@@]12CO[C@@H]1C[C@H](O)[C@@]1(C)C(=O)[C@H](O)C3=C(C)[C@@H](O)C[C@@](O)([C@@H](OC(=O)c4ccccc4)[C@H]21)C3(C)C	-60.3% and 13.9%
C/C(=C\c1csc(C)n1)[C@H]1C[C@@H]2O[C@]2(C)CCC[C@H](C)[C@H](O)[C@@H](C)C(=O)C(C)(C)[C@H](O)CC(=O)O1	-73.6% (active)
NC(=NCc1ccc(Cl)cc1)SCCCc1cnc[nH]1	-1.21% and -3.65%
CNC(=O)Oc1ccccc1OC(C)C	12.8%
C=C[C@H]1CN2CC[C@H]1C[C@@H]2[C@H](O)c1ccnc2ccccc12	-7.58%
CCN[C@@H](C)Cc1cccc(C(F)(F)F)c1	3.99%
Cn1cc(C(=O)C(=O)N[C@H]2CN3CCC2CC3)c2ccccc21	3.13% and -2.73%
c1cc2c(c(N3CCNCC3)c1)OCCO2	-0.0388%
C=C(C)[C@@H]1CCC(C)=C[C@H]1c1c(OC)cc(C)cc1OC	13.1% and 2.72%
COC1C(O)CC(OC2C(O)CC(OC3C(O)CC(OC4CCC5(C)C(CCC6[C@@H]5CC(O)C5(C)C(C7=CC(=O)OC7)CCC65O)C4)OC3C)OC2C)OC1C (stereo partly specified)	-82.4% (active)
C[C@]12CC[C@H](OC3OC(O)C(O)C(O)C3O)C=C1CCC1C2CC[C@]2(C)[C@@H](c3ccc(=O)oc3)CC[C@]12O (stereo partly specified)	-83.9% (active)
FC(F)(F)c1cccc(N2CCNCC2)c1	-1.94%
COc1cc2cc(c1Cl)N(C)C(=O)C[C@H](OC(=O)C(C)C)[C@]1(C)O[C@H]1[C@H](C)[C@@H]1C[C@@](O)(NC(=O)O1)[C@H](OC)/C=C/C=C(/C)C2	-83.8% (active)
CN1CC2CCCC(C1)C2OC(=O)C(O)(c1ccccc1)C1CCCC1 (stereo unspecified)	36%
Fc1cc(F)c2c(c1)[C@H]1C=CC[C@H]1C(c1cccnc1)N2 (stereo partly specified)	-75.5% (active)
CCCN(CCC)C1CCc2ccc(O)cc2C1 (stereo unspecified)	-0.0815% and 4.46%
O=C1CCC2(O)C3Cc4ccc(O)c5c4C2(CCN3CC2CC2)C1O5 (stereo unspecified)	10.3%
COc1cc2c(cc1OC)-c1c(oc3c4c(ccc3c1=O)OC(C(C)C)C4)CO2 (stereo unspecified)	16.2%
O=[N+]([O-])NC1=NCCN1Cc1ccc(Cl)nc1	8.16%
COc1cc2c3cc1Oc1c(OC)c(OC)cc4c1[C@@H](Cc1cccc(c1)Oc1ccc(c(O)c1)C[C@@H]3N(C)CC2)N(C)CC4	-11.3%
CNc1ccccc1C(=O)O	-1.44%
Fc1ccc(C(OCCN2CCN(C/C=C/c3ccccc3)CC2)c2ccc(F)cc2)cc1	-83.2% (active) and -79.9% (active)
CC1=CC[C@@H]2[C@@H](C1)c1c(O)cc(CC#CCCCNS(C)(=O)=O)cc1OC2(C)C	17.8%
